Results on 22 molecules are retold here after PubChem BioAssay (NCATS).

Records with an inconclusive call do not appear. Activity calls are given as the source filed them. Calls follow the shape of the dose curve; as a rule, active = well fitted inhibition curve with a large enough effect; inconclusive = small, poorly fitted or top-dose-only effect; inactive = flat fitted curve, though single readings scatter.

For this assay, the system named is Zika virus NS2B-NS3 protease. The experiment in a line: Primary screen GU AMC qHTS for Zika virus inhibitors (AID 1347154).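 Also: 0% = no-inhibitor control and -100% = no-enzyme control; nearly all actives have a fitted effect of over 70% in size.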 The settings on record: Zika NS2B-NS3 unlinked protease, AMC fluorogenic substrate; series mostly up to 54.1 µM; activity change, negative = inhibition: at the top concentration. In short, it runs like this: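 Unlinked Zika NS2B hydrophilic domain/NS3 protease domain noncovalent complex (25 nM final) in 10 mM Tris-HCl pH 8.0, 0.01% Tween 20, with AMC peptide substrate. Fluorescence (ex 340, em 450 nm) change over 15 min, room temperature; percent inhibition fitted to 4-parameter Hill equation.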
`CC1(C)O[C@@H]2C[C@H]3[C@@H]4CCC5=CC(=O)C=C[C@]5(C)[C@@]4(F)[C@@H](O)C[C@]3(C)[C@]2(C(=O)CO)O1`: the “activity change, negative = inhibition” value was 2.36% (inactive).
Then `O=C1[C@@H]2[C@H]3CC[C@H](C3)[C@@H]2C(=O)N1CCCCN1CCN(c2ncccn2)CC1`, with -8.2% (inactive); and `O=C(CO)[C@@H](O)[C@H](O)[C@@H](O)CO`, with -1.46% (inactive).
The figure for `COc1ccccc1N1CCN(CC(O)COc2cc(OC)c(OC)c(OC)c2)CC1` (configuration not stated) is -1.7% (inactive).
The figure for `Cc1ccccc1C(=O)N1CC/C(=N\OS(=O)(=O)O)c2ccc(Cl)cc21` is -3.51% (inactive); for `Cn1c(=O)c2c(ncn2CC(=O)O)n(C)c1=O` it is 3.79% (inactive).
For the molecule `Nc1ncnc2nc[nH]c12`, the “activity change, negative = inhibition” value is -3.53% (inactive).
Then `CCC(=O)Oc1ccc2c(c1)CC[C@@H]1[C@@H]2CC[C@@]2(C)[C@H]1C[C@@H](OC(=O)CC)[C@@H]2OC(=O)CC`, with -14.8% (inactive).
The figure for `Cc1ccc2ccc(Cl)cc2n1` is 2.77% (inactive); for `CC(=O)N1CCN(c2ccc(O)cc2)CC1` it is 4.83% (inactive).
The figure for `CCOC(=O)C(O)c1ccccc1` (configuration not stated) is 0.857% (inactive); for `O=C1CC2(CCCC2)CC(=O)N1` it is 3.43% (inactive); for `Cc1ccc(O)cc1` it is -1.03% (inactive).
For the molecule `CC(C)CCCC(C)NCCC(C)C` (configuration not stated), the “activity change, negative = inhibition” value is 0.862% (inactive).
The figure for `CCOc1c(N2CCOCC2)cnn(C)c1=O` is -5.93% (inactive); for `Cc1ccccc1N1CCN(CCc2nnc3n2CCCC3)CC1` it is -1.11% (inactive).
The figure for `NS(=O)(=O)c1ccc(N2CCCCS2(=O)=O)cc1` is 1.19% (inactive); for `Cc1nc([N+](=O)[O-])cn1-c1ccc([N+](=O)[O-])cc1` it is 2.55% (inactive); for `CCOc1ccc(NS(=O)(=O)c2ccc(N)cc2)nn1` it is 0.388% (inactive).
In the case of `COC(=O)c1cc(S(N)(=O)=O)ccc1OC`, the “activity change, negative = inhibition” value was 4.17% (inactive).
Then `CCCCN(CCN(CCCC)C(=O)N1CCOCC1)C(=O)N1CCOCC1`, with -4.09% (inactive).
Then `C[N+]1(C)CCC(OC(=O)C(O)(c2ccccc2)C2CCCC2)C1` (configuration not stated), with 3.41% (inactive).
